# Measured values published in PMC8384837, “Expanding the binding specificity for RNA recognition by a PUF domain”.
# Molecular target: PUM1 PUF domain R4-WAG (Homo sapiens, UniProt Q14671 828-1176, N971W;H972A;Q975G)
# Assay: yeast three-hybrid, YBZ-1, SC-Leu-His + 0.5 mM 3-AT, 4 days
# Settings: tags: N-Gal4 AD-HA kept; label: inside an RPR1-promoter hybrid RNA with tandem MS2 sites; ssRNA
# Outline: (§1)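 Each repeat of the Pumilio-1 PUF domain was randomized at its three base-contacting residues, and these libraries were co-expressed from a centromeric plasmid with matching RNA elements in strain YBZ-1. After four days on SC-Leu (input) or SC-Leu-His + 0.5 mM 3-AT (selection), the repeat regions were PCR-amplified and Illumina-sequenced. The interaction score compares variant frequency between input and selection as a log change, computed in log2 with a pseudocount of 1 for absent variants.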
row,Sequence,binding signal
1,GGCUAGAACUAGUGGAUCCCCCGGCGCCCGGCGGCUCGAGCCCGGGUAAGUGUAAAUAGUCUGCAUGCCGCCGGGCGCCAUGCCUGCAGGUCGACUCUAGAAAACAUG,2.25 log2 enrichment (interaction score)
2,GGCUAGAACUAGUGGAUCCCCCGGCGCCCGGCGGCUCGAGCCCGGGUAAGUGUACAUAGUCUGCAUGCCGCCGGGCGCCAUGCCUGCAGGUCGACUCUAGAAAACAUG,3.92 log2 enrichment (interaction score)
3,GGCUAGAACUAGUGGAUCCCCCGGCGCCCGGCGGCUCGAGCCCGGGUAAGUGUAUAUAGUCUGCAUGCCGCCGGGCGCCAUGCCUGCAGGUCGACUCUAGAAAACAUG,4.74 log2 enrichment (interaction score)

# Molecular target: PUM1 PUF domain R5-PRA (Homo sapiens, UniProt Q14671 828-1176, C1007P;Q1011A)
# Assay: as above
# Settings: tags: N-Gal4 AD-HA kept; label: inside an RPR1-promoter hybrid RNA with tandem MS2 sites; ssRNA
# Outline: as §1
row,Sequence,binding signal
1,GGCUAGAACUAGUGGAUCCCCCGGCGCCCGGCGGCUCGAGCCCGGGUAAGUGUGAAUAGUCUGCAUGCCGCCGGGCGCCAUGCCUGCAGGUCGACUCUAGAAAACAUG,1.9 log2 enrichment (interaction score)
2,GGCUAGAACUAGUGGAUCCCCCGGCGCCCGGCGGCUCGAGCCCGGGUAAGUGUAAAUAGUCUGCAUGCCGCCGGGCGCCAUGCCUGCAGGUCGACUCUAGAAAACAUG,4.36 log2 enrichment (interaction score)
3,GGCUAGAACUAGUGGAUCCCCCGGCGCCCGGCGGCUCGAGCCCGGGUAAGUGUUAAUAGUCUGCAUGCCGCCGGGCGCCAUGCCUGCAGGUCGACUCUAGAAAACAUG,2.94 log2 enrichment (interaction score)

# Molecular target: PUM1 PUF domain R3-LYA (Homo sapiens, UniProt Q14671 828-1176, C935L;R936Y;Q939A)
# Assay: as above
# Settings: tags: N-Gal4 AD-HA kept; label: inside an RPR1-promoter hybrid RNA with tandem MS2 sites; ssRNA
# Outline: as §1
row,Sequence,binding signal
1,GGCUAGAACUAGUGGAUCCCCCGGCGCCCGGCGGCUCGAGCCCGGGUAAGUGUAAGUAGUCUGCAUGCCGCCGGGCGCCAUGCCUGCAGGUCGACUCUAGAAAACAUG,4.73 log2 enrichment (interaction score)
2,GGCUAGAACUAGUGGAUCCCCCGGCGCCCGGCGGCUCGAGCCCGGGUAAGUGUAAUUAGUCUGCAUGCCGCCGGGCGCCAUGCCUGCAGGUCGACUCUAGAAAACAUG,4.81 log2 enrichment (interaction score)
3,GGCUAGAACUAGUGGAUCCCCCGGCGCCCGGCGGCUCGAGCCCGGGUAAGUGUAAAUAGUCUGCAUGCCGCCGGGCGCCAUGCCUGCAGGUCGACUCUAGAAAACAUG,2.44 log2 enrichment (interaction score)
